The list is not random: actives were taken first. Their share in the collection is about 3%.
HMGR II inh – E. faecalis class II HMG-CoA reductase inhibition | purified E. faecalis HMGR, NADPH absorbance 340 nm kinetic | inhibition, % at 10 µM | 190,000 tested, 0.41% active;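 active = inhibition above a set limit, the median over all tested compounds plus 3 SD, cut at about 9.5% in these data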;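 also: enzyme runs in reverse so mevalonate oxidation gives rising NADPH absorbance; 0% = complete reaction with DMSO and 100% = background rate lacking mevalonate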
ROMK mod – modulators of human ROMK potassium channel. P48048. 130,000 tested, 2% active. AID 1918. B-score at 10 µM. Tet-inducible ROMK, thallium flux fluorescence; actives lie on both sides;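 active = signal ratio slope over the read window, or its plate-corrected B-score, at least 3 SD from the plate mean, either direction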;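 also: B-score of the F/F0 ratio slope over 7 to 12 s after thallium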
Target sequence (P48048 whole entry, looked up): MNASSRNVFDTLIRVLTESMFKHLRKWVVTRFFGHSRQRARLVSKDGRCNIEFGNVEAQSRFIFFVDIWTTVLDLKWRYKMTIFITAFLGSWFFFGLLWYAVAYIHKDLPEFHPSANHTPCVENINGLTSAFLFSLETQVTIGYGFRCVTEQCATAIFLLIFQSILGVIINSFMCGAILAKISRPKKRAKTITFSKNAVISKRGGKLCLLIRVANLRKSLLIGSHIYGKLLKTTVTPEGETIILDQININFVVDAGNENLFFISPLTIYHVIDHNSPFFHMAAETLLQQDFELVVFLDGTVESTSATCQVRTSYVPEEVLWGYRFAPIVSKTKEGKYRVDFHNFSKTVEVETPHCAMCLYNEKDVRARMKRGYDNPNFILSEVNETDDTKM
14-3-3 Bad PPI – disrupts binding of bovine 14-3-3 zeta to phospho-Bad peptide. TR-FRET 14-3-3zeta/Dy647-pBad peptide displacement, 1 h. inhibition, % at 21.7 µM. 220,000 tested, 0.71% active. AID 781. P63103;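 active = inhibition above about 70%, limit read from the data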;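 also: 0% = full 14-3-3 plus peptide FRET controls and 100% = background without 14-3-3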
Target sequence (P63103 whole entry, looked up): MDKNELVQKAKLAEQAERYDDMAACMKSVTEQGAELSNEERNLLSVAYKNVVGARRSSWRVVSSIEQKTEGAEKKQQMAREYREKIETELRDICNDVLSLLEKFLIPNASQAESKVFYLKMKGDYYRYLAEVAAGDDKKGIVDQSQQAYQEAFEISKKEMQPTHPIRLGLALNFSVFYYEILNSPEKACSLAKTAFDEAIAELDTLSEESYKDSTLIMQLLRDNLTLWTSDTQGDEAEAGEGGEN
Calpain2 inh – calpain II (pig) inhibition. purified calpain II, fluorogenic peptide substrate, 30 min. inhibition, % at 16 µM. 220,000 tested, 0.37% active;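 active = inhibition above about 50%, limit read from the data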
TNF necrop inh – TNF-alpha cell death inhibition in Jurkat FADD-/- cells. Jurkat FADD-/- TNF necroptosis rescue, ATP luminescence, 24 h; 0 = TNF only, 100 = no-TNF cells. activation (protection from cell death), % at 10 µM. 220,000 tested, 0.068% active;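 active = activation, meaning protection from cell death, of at least 50% relative to plate controls; inactive = activation below 50%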;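 also: necroptosis triggered by 40 ng/mL TNF-alpha added together with compound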
L929 necroptosis – L929 zVAD cell death inhibition. 220,000 tested, 0.38% active. AID 1377. L929 zVAD necroptosis rescue, ATP luminescence, 24 h; with zVAD 60 µM. viability rescue, % at 10 µM;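 active = activation, scaled between plate controls, above about 75%, limit read from the data; inactive = activation under that limit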;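 also: 0% = zVAD with DMSO and 100% = DMSO alone without zVAD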
zVAD death conf – confirmed blocker of zVAD induced death in L929 cells; activation (protection from necroptosis), % at 10 µM; 760 tested, 16% active; AID 463117; shares compounds with L929 necroptosis; L929 zVAD-induced necroptosis rescue, ATP luminescence, 24 h;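 active = mean protection from necroptosis of at least 50% over duplicate tests; inactive = mean protection below 50%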;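 also: 0% = cells with zVAD alone and 100% = vehicle cells without zVAD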
Numbers without * were called inactive; i = inactive; nt = no result shown; [ ] = remark or other dose.

SMILES | HMGR II inh | ROMK mod | 14-3-3 Bad PPI | Calpain2 inh | TNF necrop inh | L929 necroptosis | others
O=C(CN1CCOCC1)NNc1c2ccccc2nc2ccccc12 | nt | -0.6 | 7 | -2 | 1 | 1
CC(=O)c1ccc(NC(=O)C(C)N2CCN(C/C=C/c3ccccc3)CC2)cc1 (centres undefined) | -6 | -2.1 | -15 | -7 | 2 | 4
Cc1ccc2nc(NC(=O)c3ccc(OCC4CCCO4)cc3)sc2c1 (centres undefined) | 2 | -0.74 | 0 | -14 | -6 | 1
CCOc1ccc(/C=C\C(C)=N\O)cc1 | -5 | -0.13 | 3 | 6 | 8 | 99* | zVAD death conf=31
CN1C(=O)/C(=C\C(=O)c2cccs2)c2ccccc21 | 0 | -1.4 | -7 | -14 | -9 | 86* | zVAD death conf=2
COc1ccc(/C=N/Nc2ccccn2)cc1O | nt | nt | -9 | 2 | 60* | 90* | zVAD death conf=64*
O=C(Nc1ccccc1Cl)c1cc[n+](Cc2ccc([N+](=O)[O-])cc2)cc1 | -11 | 0.31 | -1 | 20 | -1 | 14
N#Cc1c(N)nc2c(c1-c1ccccc1)CCC2 | -4 | 0.046 | -12 | -352 | -5 | 79* | zVAD death conf=8
Cc1ccc(-c2cc3nn(-c4ccccc4)c(N)c3c(=O)o2)cc1 | 5 | nt | -6 | -19 | -6 | 60
COc1ccc(-n2c(=O)c3c4c(sc3n3c(=S)[nH]nc23)CCCC4)cc1 | -2 | nt | -13 | -10 | 1 | 1
Cn1nc(C(=O)NCCOc2ccccc2)c2ccccc2c1=O | -2 | 1.3 | 75* | -6 | 0 | 0
Cc1ccc(-c2c(C(=O)NNC(=S)NCC3CCCO3)csc2C)cc1 (centres undefined) | 0 | 0.75 | -6 | 13 | -1 | 1
CC1=CCC2C(=O)N(c3ccc(N4CCOCC4)cc3)C(=O)C2C1 (centres undefined) | nt | 0.12 | -4 | -13 | 2 | -1
COc1ccc2[nH]c(CN3CCN(CC(C)C)C(CCO)C3)c(C)c2c1 (centres undefined) | 0 | 0.19 | -5 | -17 | 2 | 1
COc1ccccc1NC(=O)Cn1c(O)c(N=NC(=O)c2ccccc2O)c2ccccc21 | -8 | -1.3 | 79* | -31 | -3 | -1
Cc1ccc(Nc2nc(-c3ccc(O)c(O)c3)cs2)nc1 | 0 | nt | -3 | -85 | -7 | 79* | zVAD death conf=38
COc1ccc2nc(NC(=O)C3CCN(S(=O)(=O)c4cccnc4)CC3)sc2c1 | -4 | nt | 6 | -6 | 0 | 88* | zVAD death conf=5
COC(=O)CCC(=O)Nc1cccc(C(=O)Nc2cccc(Cl)c2)c1 | 0 | -0.65 | 8 | -20 | -2 | 1
CCCN1C(=O)/C(=C/c2ccc(C)s2)NC1=S | 2 | 5.5* | -9 | 20 | 30 | 92* | zVAD death conf=87*
CCOc1ccc(-c2nc(-c3cccnc3)no2)cc1 | -1 | nt | 2 | 9 | -2 | 0
O=C(O)c1cc(-c2ccc(O)cc2)on1 | -5 | -0.17 | 79* | 32 | 0 | 3
CCc1cccc(CC)c1N1C(=O)c2cc(N3CCOCC3)c([N+](=O)[O-])cc2C1=O | -3 | 0.32 | -8 | 14 | 0 | 0
Cn1c(=O)c2c(ncn2CC(=O)OCC(=O)NCc2ccccc2Cl)n(C)c1=O | -1 | -0.041 | 6 | 25 | 0 | 0
Cc1ccc(NC(=O)CCCSc2ccccc2)cc1S(=O)(=O)N1CCOCC1 | -2 | -1.7 | -1 | 23 | -1 | 0
CN(c1cccc(NC(=O)c2ccc(C(C)(C)C)cc2)c1)S(C)(=O)=O | -6 | -1.2 | -20 | 1 | -2 | 77* | zVAD death conf=36
SMILES | HMGR II inh | ROMK mod | 14-3-3 Bad PPI | Calpain2 inh | TNF necrop inh | L929 necroptosis | others
Cc1noc(C)c1/C=N/Nc1ccccn1 | -2 | 0.025 | -10 | -12 | 45 | 82* | zVAD death conf=73*
O=C1c2ccccc2C(=O)c2c1ccc(C(=O)N1CCCCC1)c2NCCO | -2 | nt | -31 | -11 | -2 | 0
CCN1C(=O)/C(=C2\SC(=S)N(NC(=O)c3ccccc3O)C2=O)c2ccccc21 | nt | nt | -2 | 34 | 2 | 0
Brc1ccc(/C=N/Nc2ccccn2)cc1 | -5 | 0.052 | -5 | -17 | 15 | 78* | zVAD death conf=4
Cc1ccc(C)c(C2=NNC(=NCc3ccccc3)SC2)c1 | -3 | -0.54 | -19 | -20 | 95* | 77* | zVAD death conf=25
COc1cccc(O[C@@H]2O[C@@H]3COC(C)(C)O[C@H]3[C@H](O)[C@H]2NC(C)=O)c1 | 10* | nt | -12 | -14 | 1 | 0
O=C(CSc1nc2c(sc3ccccc32)c(=O)n1CCCN1CCCC1)NCc1ccco1 | -3 | -0.84 | 44 | 29 | 1 | -2
COc1ccc(C(=O)OCC[N+]2(C)CCOCC2)cc1 | 1 | nt | 41 | 26 | 0 | 1
COc1cc2[nH]c3c(Cl)ncnc3c2cc1OC | -5 | nt | -1 | -18 | 2 | 77* | zVAD death conf=13
CCO/C(=C/c1sc2ccc(OC)cc2[n+]1CCCS(=O)(=O)[O-])CC | -1 | 0.66 | 29 | -3 | 1 | 0
Cc1ccc2nc(NC(=O)C3CCN(S(=O)(=O)c4cccnc4)CC3)sc2c1 | 1 | nt | 7 | -27 | -2 | 80* | zVAD death conf=5
N=C1C(=O)OCC1c1ccccc1NC(=O)c1ccccc1 (centres undefined) | -8 | 0.12 | 2 | -9 | 1 | nt
O=C(NCCO)Nc1ccc2nc(-c3ccco3)c(-c3ccco3)nc2c1 | 0 | nt | 80* | -210 | 1 | 0
C=CC[n+]1ccc(/C=C2\C=Cc3cc(C)ccc3N2CC)c2ccccc21 | 1 | -1.4 | -7 | 18 | -11 | -1
CCC1=NN2C(=N)/C(=C\c3cccn3-c3cccc(Cl)c3)C(=O)N=C2S1 | 0 | 1.9 | -16 | -29 | 1 | 3
CN(C)c1nnc(-c2ccc(Cl)cc2)o1 | 1 | 0.57 | -4 | -90 | -1 | 2
O=C(NC(=S)Nc1cccc(NC(=O)c2ccc(Cl)cc2Cl)c1)c1cccs1 | -6 | nt | -9 | 17 | -1 | 77* | zVAD death conf=35
CCOC(=O)c1ccccc1NC(=O)c1ccc(F)cc1 | -4 | 0.76 | 16 | 11 | 0 | 0
O=[N+]([O-])c1ncn(Cc2ccccc2Cl)n1 | 0 | -0.044 | -17 | -6 | 83* | 88* | zVAD death conf=20
Cc1[nH]c2c(ccc3cccnc32)c1C | nt | nt | 5 | -17 | 12 | 78* | zVAD death conf=10
O=C(Nc1ccc(-c2csc(Nc3ccc(Cl)cc3)n2)cc1)c1cccc(C(F)(F)F)c1 | nt | nt | -9 | -45 | 8 | 82* | zVAD death conf=39
O=C(Nn1c(C2CCCCC2)nc2ccccc2c1=O)c1ccc([N+](=O)[O-])cc1 | -5 | 0.2 | 3 | 25 | 0 | 0
